Shiga toxin inh = blocks Shiga toxin action in Vero cells; inhibition, % at 38.7 µM; Vero cells, Shiga toxin protein synthesis inhibition reporter; actives 9.2% (n = 290,000); in the data active means inhibition mostly above about 28%, no sharp cut-off; inactive means mostly below about 43%
FMDV inh = foot and mouth disease virus antiviral activity; FMDV antiviral cell-based qHTS; Potency, µM (doses to about 57.9 µM), hits mostly inhibitors; actives 1.2% (n = 410,000); AID 1159524; calls by dose curve; tested in HEK293T cells; further: read-out not given here; nearly all actives have a fitted effect of over 45% in size
Cycloheximide cs = counter-screen hit for Shiga toxin inhibitors, cycloheximide. cell reporter, cycloheximide protein synthesis inhibition counterscreen. max response, %. actives 12% (n = 300,000). AID 2314; in the data active means max response mostly above about 13%, no sharp cut-off; inactive means mostly below about 14%; further: read at 38.3 µM for the half of the compounds with a filed dose
Sm TGR block = S. mansoni TGR enzyme inhibition; actives 3% (n = 360,000); Potency, µM (series often up to 114 µM), hits mostly inhibitors; Q962Y6; purified TGR, DTNB reduction, TNB absorbance 405 nm; AID 485364; active means well fitted inhibition curve with a large enough effect; inconclusive means small, poorly fitted or top-dose-only effect; inactive means no such curve, though single readings can be large or run the other way; further: nearly all actives have a fitted effect of over 60% in size
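First, TGR (20 nM dispensed) and NADPH were mixed with compound. Second, a 15 min room-temperature incubation followed. Third, further NADPH and then DTNB were added to start the reaction. Finally, TNB absorbance was monitored kinetically.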
A number is an active result. An excerpt weighted towards active compounds, which were near 12% of everything screened.

COC(=O)c1ccc(CNC(=O)COC(=O)c2cccs2)cc1 was read as FMDV inh inactive.
Screening CN(C)S(=O)(=O)c1ccc(NC(=O)CCNC(=O)c2ccc([N+](=O)[O-])cc2)cc1 returned Shiga toxin inh inactive, FMDV inh inactive, Cycloheximide cs inactive and Sm TGR block inactive.
S=C(Nc1ccc2nsnc2c1)N1CCCCCC1 was read as Shiga toxin inh inactive, FMDV inh inactive, Cycloheximide cs inactive and Sm TGR block inactive.
`COc1ccccc1N1CCN(/N=C/c2cccc(O)c2)CC1` gave Shiga toxin inh 85.5, FMDV inh inactive, Cycloheximide cs 29.0 and Sm TGR block inactive.
Screening CCOc1ccc2nc(N3CCC(C(=O)N4CCN(c5ncccn5)CC4)CC3)sc2c1 returned Shiga toxin inh inactive, FMDV inh inconclusive, Cycloheximide cs 25.7 and Sm TGR block inactive.
`O=C(CN1CCN(CC(=O)Nc2ccccc2F)CC1)Nc1ccc(Cl)c(C(F)(F)F)c1` gave FMDV inh inactive and Sm TGR block inactive.
`O=C(Nc1ccc(Cl)c(Cl)c1)c1cccnc1` gave FMDV inh inactive, Cycloheximide cs 35.2 and Sm TGR block inactive.
For Cc1ccc(-c2[nH]ncc2/C=N/n2c(C)nc3ccccc3c2=O)cc1 the results were Shiga toxin inh inactive, FMDV inh inactive, Cycloheximide cs inactive and Sm TGR block inactive.
Screening Cc1ccc(CSc2nnc(-c3cccnc3)o2)cc1 returned Shiga toxin inh inactive, FMDV inh inactive, Cycloheximide cs inactive and Sm TGR block inactive.
Screening O=C(CCC1N=C2c3ccccc3N=C(SCc3cccc(Cl)c3)N2C1=O)NCc1ccco1 (stereo not given) returned Shiga toxin inh inactive, FMDV inh inactive, Cycloheximide cs 15 and Sm TGR block inconclusive.
Screening Cc1cc(NC(=O)c2cc(-c3cccs3)on2)no1 returned Shiga toxin inh 114.2, FMDV inh inactive, Cycloheximide cs 28.5 and Sm TGR block inactive.
For Cc1ccc(Nc2nc(Cl)nc(NC3CCCCC3)n2)cc1 the results were Shiga toxin inh 62, FMDV inh inactive, Cycloheximide cs 25 and Sm TGR block inactive.
Screening CCOC(=O)c1c(N2C(=O)C=CC2=O)sc(C)c1C returned Shiga toxin inh inactive, Cycloheximide cs inactive and Sm TGR block 0.45µM.
Cc1cc(-c2n[nH]c(=S)n2/N=C/C=C/c2ccco2)n[nH]1 was read as Shiga toxin inh inactive, FMDV inh inactive, Cycloheximide cs inactive and Sm TGR block 22µM.
`O=C(COc1ccccc1)NC1=NCCS1` gave Shiga toxin inh 95.1, FMDV inh inactive, Cycloheximide cs 41.0 and Sm TGR block inactive.
Screening O=C(NCCCc1ccccc1)c1ccccc1O returned Shiga toxin inh 60.2, Cycloheximide cs 53.8 and Sm TGR block inactive.
`c1ccc2sc(-c3ccc4c(c3)OCO4)nc2c1` gave Shiga toxin inh 51.7, FMDV inh inactive, Cycloheximide cs 33.6 and Sm TGR block inactive.
`Cc1ccc2c(Cl)c(C(=O)Nc3cccnc3)sc2c1` gave Shiga toxin inh 126, FMDV inh inactive, Cycloheximide cs 58 and Sm TGR block inactive.
`COC(=O)c1ccccc1C(=O)N1CCCC(CCC(=O)NCc2ccc(F)c(F)c2)C1` (stereo not given) gave Shiga toxin inh 92.8, FMDV inh inactive, Cycloheximide cs 40.8 and Sm TGR block inactive.
O=c1c2ccccc2[nH]c(=S)n1CCc1ccccc1 was read as Shiga toxin inh 69, FMDV inh inactive, Cycloheximide cs 33 and Sm TGR block inactive.
Screening CSc1nc2ncc(-c3ccsc3)c(N)n2n1 returned Shiga toxin inh 62, FMDV inh inactive, Cycloheximide cs 49 and Sm TGR block inactive.
Cc1ccc(-n2c(=O)c3c(c4cc(C)ccc4n3C)n(CC(=O)Nc3cc(C)cc(C)c3)c2=O)cc1 was read as FMDV inh inactive and Sm TGR block inactive.
For O=C(CSc1ccc(-c2cccnc2)nn1)Nc1ccccc1 the results were Shiga toxin inh inactive, FMDV inh inconclusive, Cycloheximide cs inactive and Sm TGR block inactive.
`COc1cc(C=NNc2ccccc2[N+](=O)[O-])cc(OC)c1OC` gave FMDV inh inactive.
`CC(C)Oc1ccc(CNC(=O)c2ccc3c(c2)N(C)CCS3)cc1` gave Shiga toxin inh 53.8, FMDV inh inactive, Cycloheximide cs 35.1 and Sm TGR block inactive.
Cc1ccc(C)c(Cn2c3ccccc3c3cnn(CC(=O)NC4CCC(C)CC4)c(=O)c32)c1 (stereo not given) was read as FMDV inh inactive and Sm TGR block inactive.
`COc1ccc(/C=C/c2nc(C#N)c(N3CCN(c4ccccc4)CC3)o2)cc1OC` gave FMDV inh inactive and Sm TGR block inactive.
`CCCOc1ccc(/C(O)=C2/C(=O)C(=O)N(CCCN3CCOCC3)C2c2ccncc2)cc1` (stereo not given) gave Shiga toxin inh inactive, Cycloheximide cs inactive and Sm TGR block 11µM.
For CCOC(=O)c1cccc(NC(=O)c2cccnc2)c1 the results were Shiga toxin inh inactive, FMDV inh inactive, Cycloheximide cs inactive and Sm TGR block inactive.
CCOC(=O)c1c(C)[nH]c(C(=O)CC(=O)OC)c1C was read as Shiga toxin inh inactive, FMDV inh inactive and Cycloheximide cs inactive.
CSc1ncc(C(=O)NCc2ccc(C)cc2)c(-c2ccccc2)n1 was read as FMDV inh inactive and Sm TGR block inactive.
For C=C1C[C@@]23CC4C5[C@@]6(C)C[C@H](O)C[C@@]57C2[C@H](O)[C@@H]1[C@H](O)[C@H]3[C@H]7N4C6 the results were FMDV inh inactive.
Cc1cc(C)c2nc(N(Cc3cccnc3)C(=O)c3cccs3)sc2c1 was read as FMDV inh inactive and Sm TGR block inactive.
For COc1cc(SC)ccc1C(=O)OCC(=O)N1CCCC1 the results were Shiga toxin inh 50.2, FMDV inh inactive, Cycloheximide cs 40.3 and Sm TGR block inactive.
For COc1ccc(-c2csc(NC3=NCCCCC3)n2)cc1 the results were Shiga toxin inh 108.3, FMDV inh inactive, Cycloheximide cs 33.3 and Sm TGR block inactive.
For O=C1NC(=O)C(=Cc2ccccc2OCCOc2ccc([N+](=O)[O-])cc2)C(=O)N1 the results were Shiga toxin inh inactive, FMDV inh inactive, Cycloheximide cs inactive and Sm TGR block inconclusive.
Screening O=C(Nc1ccc(Cl)cn1)Nc1ccc(Cl)cn1 returned Shiga toxin inh inactive, FMDV inh inactive, Cycloheximide cs inactive and Sm TGR block inactive.
For COc1ccc(NC(=O)COc2ccc(-c3ccccc3)cc2)cc1 the results were FMDV inh inactive and Sm TGR block inactive.
`CNc1c([N+](=O)[O-])cnn1-c1ccc(Cl)cc1Cl` gave Shiga toxin inh inactive, FMDV inh inactive, Cycloheximide cs inactive and Sm TGR block inactive.
Screening O=C(Nc1ccc(CN2CCOCC2)cc1)c1ccccc1F returned Shiga toxin inh 92, FMDV inh inactive, Cycloheximide cs 42 and Sm TGR block inactive.
`COc1cccc(-c2cn3nc(C)c(C)nc3n2)c1` gave Shiga toxin inh 167, FMDV inh inactive, Cycloheximide cs 41 and Sm TGR block inconclusive.
`CCCCn1c(C2CC(=O)N(c3ccc(OCC)cc3)C2)nc2ccccc21` (stereo not given) gave FMDV inh inactive and Sm TGR block inactive.
Screening Cc1ccc(NC(=S)/C(=C(\[O-])c2ccc(F)cc2)[n+]2ccccc2)cc1 returned Shiga toxin inh inactive, FMDV inh inactive, Cycloheximide cs 21 and Sm TGR block inactive.

Compound activity as filed in PubChem.
